# Assay outcomes deposited in PubChem BioAssay by National Center for Advancing Translational Sciences (NCATS).
# Hits are enriched below; roughly 9% of the tested compounds scored in any of these assays.
# Luc counter: blocks Kinase-Glo luciferase, a counter-screen artifact; Kinase-Glo luciferase, ATP luminescence, 8 min; Potency, µM (doses to about 38.3 µM), without a hit: top-dose activity change, negative = inhibition, hits mostly inhibitors; 200,000 tested, 0.28% active; active means well fitted curve in the direction sought with a large enough effect; inconclusive means small, poorly fitted or top-dose-only effect, or another doubt; inactive means no such curve, though single readings can be large; an effect the other way counts as inactive or inconclusive; further: nearly all actives have a fitted effect of over 60% in size
#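 Inhibition of Kinase-Glo luciferase light generation was assessed at 10 uM ATP in pH 7.2 imidazole buffer, with luminescence measured after eight minutes at ambient temperature.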
# Lamin A splicing: modulators of lamin A splicing; Potency, µM (series often up to 46.1 µM), inactives show at the top dose ratio change, negative = inhibition, usual class: inhibitors; HeLa LMNA splicing GFP/RFP minigene ratio, 48 h; 200,000 tested, 0.01% active; active means well fitted inhibition curve with a large enough effect in the signal ratio, with a control signal flat, not every such curve was filed as active; inconclusive means small, poorly fitted or top-dose-only effect, or effect the other way, or a change in a side signal; the % refers to the signal ratio
#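 S3 HeLa stable clones carrying a lamin A-EGFP splicing minigene plus DsRed2 were seeded at 600 cells/well in Opti-MEM with 2% FBS, pin-dosed and incubated 48 h at 37°C. Acumen cytometry (488 nm) gave the GFP/RFP total-intensity ratio.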
# IMPase Li cell: membrane-permeable IMPase blocker, potentiated with lithium; CHO-M1 cells, IP1 TR-FRET (IP-One), carbachol + lithium; Potency, µM (highest dose often 59.4 µM), for inactives: at the highest dose activity, negative = IMPase inhibition, usual class: inhibitors; 210,000 tested, 0.35% active; AID 1457; active means well fitted curve in the direction sought with a large enough effect; inconclusive means small, poorly fitted or top-dose-only effect, or another doubt; inactive means no such curve, though single readings can be large; an effect the other way counts as inactive or inconclusive;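 further: IP1 builds up when IMPase is blocked and the TR-FRET signal falls; plate controls were basal vehicle for no effect and high inhibitor control for full effect; nearly all actives have a fitted effect of over 50% in size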
#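 Lithium-sensitised IP1 accumulation assay; M1-expressing CHO cells treated 30 min at 37C with compound. Competitive antibody detection by time-resolved FRET followed a 10 min room-temperature lysis step.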
# HPGD inh: HPGD (human) dehydrogenase inhibition | P15428 | purified HPGD, NADH fluorescence kinetic, PGE2 substrate | 150,000 tested, 4.3% active | AID 894 | Potency, µM, inactives show at the highest dose activity change, negative = inhibition, hits mostly inhibitors
# Target sequence (P15428 whole entry, looked up): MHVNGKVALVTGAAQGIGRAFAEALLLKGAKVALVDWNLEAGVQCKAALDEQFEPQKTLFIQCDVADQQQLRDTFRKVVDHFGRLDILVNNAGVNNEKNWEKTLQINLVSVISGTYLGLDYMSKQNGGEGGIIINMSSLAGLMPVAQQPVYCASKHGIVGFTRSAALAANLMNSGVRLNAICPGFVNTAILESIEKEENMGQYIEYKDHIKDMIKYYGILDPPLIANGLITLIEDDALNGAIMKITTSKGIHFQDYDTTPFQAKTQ
#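 20 nM HPGD preincubated 15 min at room temperature with compound in 50 mM Tris-HCl pH 8, 0.01% Tween 20. Started with 1 mM NAD+ and 30 uM prostaglandin E2; NADH fluorescence (360/450 nm) read 5 times over 30-s intervals, last minus first.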
# ALDH1A1 block: ALDH1A1 (human) enzyme inhibition | P00352 | Purified ALDH1A1, NADH fluorescence, propionaldehyde substrate | Potency, µM (top dose mostly 75.3 µM), for the others: at the top dose activity, negative = inhibition, actives largely listed as inhibitors | 220,000 tested, 7.3% active | AID 1030;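 further: plate controls were no enzyme wells and a reference inhibitor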
# Target sequence (P00352 whole entry, looked up): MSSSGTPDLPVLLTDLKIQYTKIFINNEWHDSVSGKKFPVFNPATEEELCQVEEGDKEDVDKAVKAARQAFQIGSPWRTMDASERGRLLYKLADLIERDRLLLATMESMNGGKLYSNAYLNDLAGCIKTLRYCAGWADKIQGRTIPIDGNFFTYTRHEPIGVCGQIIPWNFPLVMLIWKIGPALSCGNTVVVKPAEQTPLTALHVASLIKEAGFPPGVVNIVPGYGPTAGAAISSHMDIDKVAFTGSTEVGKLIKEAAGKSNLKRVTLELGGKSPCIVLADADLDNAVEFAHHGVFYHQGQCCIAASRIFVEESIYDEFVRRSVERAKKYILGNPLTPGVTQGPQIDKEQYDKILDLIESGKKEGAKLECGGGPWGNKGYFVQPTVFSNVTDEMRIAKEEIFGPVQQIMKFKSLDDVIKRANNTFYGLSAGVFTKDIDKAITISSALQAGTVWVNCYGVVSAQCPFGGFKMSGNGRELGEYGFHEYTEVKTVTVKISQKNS
# Starred values were filed as active, the others as inactive; ? = inconclusive; nt = no result shown; [ ] = dose if it differs, or a comment. Unless noted, the call rests on the fitted dose curve; in most records, active means well fitted inhibition curve with a large enough effect (not every such curve was filed as active); inconclusive means small, poorly fitted or top-dose-only effect, or another doubt; inactive means no such curve, though single readings can be large or run the other way. Unless noted, on the % scale 0 is the no-effect control and ±100 the full control effect; potency means the concentration at half of the fitted maximal effect.
SMILES,Luc counter,Lamin A splicing,IMPase Li cell,HPGD inh,ALDH1A1 block
COc1cccc(-n2nnnc2SCC(=O)N2CCCc3ccccc32)c1,-1%,-4%,20%[38.3 µM],-13%,5.6µM*
O=C(CSc1ncnc2c1oc1ccccc12)NC1CCCCC1,7%,-17%,11µM*,?,?
COc1ccc(-c2nnc(SCC(=O)Nc3ccc(C)c(C)c3)s2)cc1,nt,11%[46 µM],nt,nt,nt
CCCc1cc(=O)[nH]c(SCc2cccnc2)n1,0%,-15%,-2%,20µM*,-4%
CCOC(=O)CNC(=O)/C=C/c1ccc2c(c1)OCO2,-6%,-9%[46 µM],17%,nt,?
C[C@H]1Cc2c(-c3ccccc3)nc3c(c2CO1)CN(C(=O)c1cc(I)ccc1F)CC3,-2%[7.66 µM],11%[9.22 µM],8%,-1%,18%[13.5 µM]
O=C1OC(/C(=C\Nc2cc(Cl)ccc2O)[N+](=O)[O-])c2ccccc21 (centres undefined),3%,-10%[9.22 µM],-1%,nt,14µM*
CCN(CC)S(=O)(=O)c1ccc(O)c(NS(=O)(=O)c2ccccc2F)c1,3%,?,4%,25µM*,13µM*
Cc1cc(C(C)(C)C)cc(S(=O)(=O)NCC(=O)O)c1C,6%,-6%,30%[38.3 µM],0%,8.9µM*
Cc1ccc(CCNC(=O)C2CCCN(C(=O)c3cc4sccc4n3C)C2)cc1 (centres undefined),-2%,?,27%[38.3 µM],-12%,8.9µM*
CC(C)(C)[C@]1(O)CCN2CC3c4ccccc4CCc4cccc(c43)[C@@H]2C1 (some centres undefined),-11%,?,22%,-9%,-16%
CCN(Cc1ccc(OC)c(F)c1)C(=O)CCl,nt,nt,-4%,nt,0.35µM*
Cc1ccc2cc3cc(C(=O)N4CCCCC4C)oc3nc2c1 (centres undefined),-4%,15%,-9%[38.3 µM],16µM*,?
COc1cc(/C=C(\C#N)c2[nH]nc(N)c2C#N)cc(OC)c1O,6%,?,49%[38.3 µM],16µM*,-7%
Cc1cc2cc(CNC(=O)c3ccc(S(=O)(=O)N(C)C)cc3)ccc2n1C,0%,-9%,28%[38.3 µM],0%,-11%
O=S(=O)(Nc1ccc(Cl)cn1)c1cccc(S(=O)(=O)c2ccccc2)c1,-1%,nt,0%,nt,20µM*
CC(=O)OCC1OC(C#CCC2CCCCC2)C=CC1OC(C)=O (centres undefined),nt,nt,nt,nt,4.5µM*
S=c1[nH]nc(-c2cccs2)n1Cc1ccccc1,-2%,?,0%,nt,?
CC(C)CN1CC[C@@]2(CCCN(S(=O)(=O)c3ccccc3)C2)C1,-1%,nt,16%,-1%,-4%
CC(C)CCn1c(COc2ccccc2)n[nH]c1=S,1%,-18%[46 µM],24%,nt,-11%
CCN(C(=O)Cn1cnc2cc([N+](=O)[O-])ccc2c1=O)C1CCS(=O)(=O)C1 (centres undefined),-1%,12%[46 µM],1%,nt,7%
Cn1c(NC(=O)c2ccccc2)c(-c2cccs2)c(=O)c2ccccc21,-3%,?,4%[38.3 µM],-8%,-3%
Cc1ccc(-n2nnc(-c3nccs3)n2)cc1,nt,nt,-1%,nt,-8%
COc1ccccc1/C=C1\NC(=S)N(CC2CCCO2)C1=O (centres undefined),-2%,17%,84%[38.3 µM],28µM*,0.5µM*
COc1ccc(Cl)cc1N(CC(=O)NCC(C)C)S(=O)(=O)c1ccc(C)c([N+](=O)[O-])c1,-2%,-7%,0%,-13%,14%
SMILES,Luc counter,Lamin A splicing,IMPase Li cell,HPGD inh,ALDH1A1 block
N#Cc1cccc(NC(=O)N2CCCC3(CCN(C(=O)c4cnccn4)CC3)C2)c1,-3%,nt,0%,-1%,10%
COc1cc(C2C(C(=O)c3ccc(C)o3)=C(O)C(=O)N2c2cc(C)on2)cc(Br)c1O (centres undefined),2%,-2%,3%[38.3 µM],-24%,20%
O=C(Cn1ccc(C(F)(F)F)n1)N/N=C/c1ccc(N2CCOCC2)cc1,-3%,?,0%,nt,?
O=C(NCC1CCCO1)c1cccc(Oc2ccc([N+](=O)[O-])cc2Cl)c1 (centres undefined),2%,nt,20%,nt,?
CC(Oc1ccc(Br)cc1)C(=O)NCc1cccnc1 (centres undefined),-1%,nt,nt,-3%,6%
CCOC(=O)CCC(=O)N(CCN(C(=O)CCC(=O)OCC)c1ccccc1)c1ccccc1,-1%,-1%,7%,0%,2%
Cc1ccc(NCc2ccncc2)c(Br)c1,1%,nt,-10%,nt,8%
CCc1ccccc1N(C)C(=O)c1cn(-c2cccc(OC)c2)c(=O)c2ccccc12,nt,1%[46 µM],nt,nt,nt
COCCNC(=O)c1onc(CCl)c1C(=O)OC,-3%,-7%,0%[38.3 µM],-16%,28µM*
Cc1ccc(C(=O)Oc2oc(-c3ccccc3)nc2C=Nc2ccc(N(C)C)cc2)cc1,1%,-3%,15%,-22%,?
Cc1cc(C(=O)CN2C(=O)NC(CC(C)C)C2=O)c(C)n1-c1ccccc1F (centres undefined),6%,-2%[46 µM],0%,nt,6.3µM*
CC(=O)NCCNC(=O)C1CCCCN1S(=O)(=O)c1ccccc1 (centres undefined),-1%,10%[46 µM],2%,nt,7%
COc1cccc(/C=C2\C(=O)N(c3cccc(C)c3)C(=O)c3ccccc32)c1,-4%,-1%,11%,4µM*,?
Cc1oc(-c2ccc3c(c2)OCCO3)cc1C(=O)O,13µM*,8%,-10%[38.3 µM],?,?
O=C1C2CCCCC2C(=O)N1Cc1ccccc1 (centres undefined),-4%,18%[46 µM],2%,nt,?
CC(=O)c1ccc(N2CCN(C(=O)c3ccc(NC(=O)C4CCCO4)cc3)CC2)cc1 (centres undefined),-2%,-3%,22%[38.3 µM],25µM*,-9%
CCN(CC)S(=O)(=O)c1ccc(-c2nnc(SCC(=O)Nc3cc(OC)cc(OC)c3)o2)cc1,-2%,3%,18%[38.3 µM],-9%,13µM*
COCCn1nnnc1SCC(=O)Nc1ccc2c(c1)OCO2,-5%,-10%[46 µM],-2%,nt,20µM*
O=C(CN1CCCC1)Nc1ccccc1Cl,5%,12%,-3%[38.3 µM],?,12%
CCOC(=O)c1sc(=S)n(-c2ccc(Cl)cc2)c1C,-3%,3%,8%,-9%,?
Cc1ccc(-c2cc(-c3ccccc3)c3c(N)c(S(C)(=O)=O)sc3n2)cc1,9%,-6%,10µM*,?,?
CC(=O)N1CCN(CC(=O)Nc2cc([N+](=O)[O-])ccc2Cl)CC1,nt,nt,-7%,nt,35µM*
O=C(COc1ccccc1)Nc1ccc(S(=O)(=O)N2CCCC2)cc1,-1%,4%,8%[38.3 µM],-7%,-6%
CC(C)NC(C(=O)Nc1cc(Cl)cc(Cl)c1)c1ccccc1 (centres undefined),-4%,-5%,25%[38.3 µM],-17%,11µM*
COc1ccc(-n2c(=O)c(-c3cccs3)nc3cnc(N4CCN(C)CC4)nc32)cc1,nt,-11%,22%,nt,1%
O=C(COC(=O)c1cc(-c2cccc(Br)c2)nc2ccccc12)NCC1CCCO1 (centres undefined),-1%,nt,-5%,nt,?
